Assay results: the supplement of paper PMC11732987, “Enantioselective OTUD7B fragment discovery through chemoproteomics screening and high-throughput optimisation” (Communications Chemistry, 2025)

Key:
Assay in all cases: log2 ratio of Biotin-Ahx-Ub-VS probe labelling (fragment/DMSO); higher = less target engagement (more negative = stronger competition), active = hit call of the paper (q ≤ 0.05, log2 ratio ≤ -1)
Settings in all cases: compound concentration: 200 uM; treatment time: 3 h
[1] = biological target: USP9X (UniProt Q93008)
How it was run: (§1)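 HEK293T lysate in Tris/CHAPS/IGEPAL buffer with protease inhibitors (495 µg per sample) was given fragment at 200 µM or vehicle for 3 h, in triplicate. It then received Biotin-Ahx-Ub-VS at 0.5 µM final for 1 h. Labelled DUBs were NeutrAvidin-enriched, digested with LysC and trypsin, and run by diaPASEF LC-MS/MS. Values are average log2 fragment/vehicle ratios by unpaired t-test on global-median-normalised Spectronaut quantities of proteins with ≥2 unique peptides.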

[2] = biological target: UniProt O00487
Chain of UniProt O00487 (O00487 whole entry): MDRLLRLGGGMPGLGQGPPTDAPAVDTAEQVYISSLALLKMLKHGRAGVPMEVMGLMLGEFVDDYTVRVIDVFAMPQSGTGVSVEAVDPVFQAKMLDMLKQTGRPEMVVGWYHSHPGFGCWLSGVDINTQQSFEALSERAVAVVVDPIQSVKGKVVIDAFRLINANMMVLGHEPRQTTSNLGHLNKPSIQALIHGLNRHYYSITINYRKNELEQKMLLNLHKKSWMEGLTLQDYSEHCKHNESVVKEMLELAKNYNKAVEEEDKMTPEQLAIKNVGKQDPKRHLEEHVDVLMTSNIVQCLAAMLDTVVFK
How it was run: as §1

[3] = biological target: UniProt O00507
Chain of UniProt O00507 (O00507 whole entry): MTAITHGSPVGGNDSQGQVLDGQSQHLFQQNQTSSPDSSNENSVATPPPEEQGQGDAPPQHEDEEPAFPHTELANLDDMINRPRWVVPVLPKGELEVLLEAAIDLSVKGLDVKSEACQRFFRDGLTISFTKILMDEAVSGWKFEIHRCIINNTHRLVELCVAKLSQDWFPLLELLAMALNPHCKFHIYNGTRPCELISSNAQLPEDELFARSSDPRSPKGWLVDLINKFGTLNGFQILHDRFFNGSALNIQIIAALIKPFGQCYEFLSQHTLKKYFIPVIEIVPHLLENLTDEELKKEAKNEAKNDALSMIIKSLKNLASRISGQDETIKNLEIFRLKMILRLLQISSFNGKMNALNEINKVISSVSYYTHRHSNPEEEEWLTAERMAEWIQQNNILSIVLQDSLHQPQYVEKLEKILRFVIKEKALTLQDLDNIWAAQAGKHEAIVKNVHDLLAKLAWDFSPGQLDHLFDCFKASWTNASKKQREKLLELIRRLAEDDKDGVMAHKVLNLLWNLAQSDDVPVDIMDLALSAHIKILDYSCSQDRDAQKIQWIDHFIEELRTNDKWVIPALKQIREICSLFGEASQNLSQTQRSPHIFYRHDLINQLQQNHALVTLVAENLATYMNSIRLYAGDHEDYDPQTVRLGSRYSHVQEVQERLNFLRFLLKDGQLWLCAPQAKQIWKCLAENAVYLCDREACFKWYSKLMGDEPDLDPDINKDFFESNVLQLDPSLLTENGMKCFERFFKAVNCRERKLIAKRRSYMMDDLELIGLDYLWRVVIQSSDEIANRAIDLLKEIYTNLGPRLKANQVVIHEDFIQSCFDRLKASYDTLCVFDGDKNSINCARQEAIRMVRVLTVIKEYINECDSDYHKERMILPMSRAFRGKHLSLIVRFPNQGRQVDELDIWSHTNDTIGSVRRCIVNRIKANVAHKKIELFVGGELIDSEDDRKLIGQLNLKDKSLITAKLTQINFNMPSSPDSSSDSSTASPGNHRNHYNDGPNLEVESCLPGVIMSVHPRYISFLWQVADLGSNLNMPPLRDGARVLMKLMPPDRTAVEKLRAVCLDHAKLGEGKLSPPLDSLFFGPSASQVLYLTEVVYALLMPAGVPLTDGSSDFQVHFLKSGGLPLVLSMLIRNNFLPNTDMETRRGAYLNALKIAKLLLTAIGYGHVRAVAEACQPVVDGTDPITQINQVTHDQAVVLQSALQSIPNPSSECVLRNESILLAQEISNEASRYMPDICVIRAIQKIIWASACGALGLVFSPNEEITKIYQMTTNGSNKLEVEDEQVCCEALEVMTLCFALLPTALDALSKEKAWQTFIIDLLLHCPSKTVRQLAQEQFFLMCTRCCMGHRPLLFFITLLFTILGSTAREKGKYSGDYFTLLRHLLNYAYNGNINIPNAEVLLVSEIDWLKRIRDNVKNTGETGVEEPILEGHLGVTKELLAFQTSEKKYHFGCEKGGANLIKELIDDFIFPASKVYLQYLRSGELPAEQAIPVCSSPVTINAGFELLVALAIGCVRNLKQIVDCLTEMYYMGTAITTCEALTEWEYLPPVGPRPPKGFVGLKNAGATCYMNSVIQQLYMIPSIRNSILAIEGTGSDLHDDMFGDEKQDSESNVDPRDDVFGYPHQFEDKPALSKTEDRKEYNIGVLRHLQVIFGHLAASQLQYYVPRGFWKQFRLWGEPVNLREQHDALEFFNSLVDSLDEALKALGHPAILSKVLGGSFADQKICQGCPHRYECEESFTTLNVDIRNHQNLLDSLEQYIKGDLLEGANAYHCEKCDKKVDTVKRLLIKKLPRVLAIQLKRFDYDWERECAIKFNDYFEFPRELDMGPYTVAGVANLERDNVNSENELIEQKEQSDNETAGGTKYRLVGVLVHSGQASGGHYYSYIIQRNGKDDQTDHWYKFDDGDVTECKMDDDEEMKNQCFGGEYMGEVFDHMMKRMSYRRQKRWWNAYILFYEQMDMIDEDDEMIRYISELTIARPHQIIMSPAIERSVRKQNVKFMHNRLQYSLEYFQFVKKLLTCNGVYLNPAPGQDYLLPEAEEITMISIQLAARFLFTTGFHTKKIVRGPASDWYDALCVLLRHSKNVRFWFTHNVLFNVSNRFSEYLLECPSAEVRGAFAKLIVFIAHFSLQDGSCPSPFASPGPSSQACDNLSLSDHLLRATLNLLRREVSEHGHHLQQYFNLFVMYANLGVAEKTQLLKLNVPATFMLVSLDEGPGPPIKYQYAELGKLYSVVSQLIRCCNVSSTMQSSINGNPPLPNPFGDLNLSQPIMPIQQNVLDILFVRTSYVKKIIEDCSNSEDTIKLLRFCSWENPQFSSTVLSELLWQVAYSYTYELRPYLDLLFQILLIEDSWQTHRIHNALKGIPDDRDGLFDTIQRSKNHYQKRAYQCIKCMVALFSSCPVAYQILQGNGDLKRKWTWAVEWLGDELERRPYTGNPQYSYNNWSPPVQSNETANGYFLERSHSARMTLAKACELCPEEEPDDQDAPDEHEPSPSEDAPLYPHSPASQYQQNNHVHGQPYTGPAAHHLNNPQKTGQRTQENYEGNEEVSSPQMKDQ
How it was run: as §1

[4] = biological target: UniProt P51784
Chain of UniProt P51784 (P51784 whole entry): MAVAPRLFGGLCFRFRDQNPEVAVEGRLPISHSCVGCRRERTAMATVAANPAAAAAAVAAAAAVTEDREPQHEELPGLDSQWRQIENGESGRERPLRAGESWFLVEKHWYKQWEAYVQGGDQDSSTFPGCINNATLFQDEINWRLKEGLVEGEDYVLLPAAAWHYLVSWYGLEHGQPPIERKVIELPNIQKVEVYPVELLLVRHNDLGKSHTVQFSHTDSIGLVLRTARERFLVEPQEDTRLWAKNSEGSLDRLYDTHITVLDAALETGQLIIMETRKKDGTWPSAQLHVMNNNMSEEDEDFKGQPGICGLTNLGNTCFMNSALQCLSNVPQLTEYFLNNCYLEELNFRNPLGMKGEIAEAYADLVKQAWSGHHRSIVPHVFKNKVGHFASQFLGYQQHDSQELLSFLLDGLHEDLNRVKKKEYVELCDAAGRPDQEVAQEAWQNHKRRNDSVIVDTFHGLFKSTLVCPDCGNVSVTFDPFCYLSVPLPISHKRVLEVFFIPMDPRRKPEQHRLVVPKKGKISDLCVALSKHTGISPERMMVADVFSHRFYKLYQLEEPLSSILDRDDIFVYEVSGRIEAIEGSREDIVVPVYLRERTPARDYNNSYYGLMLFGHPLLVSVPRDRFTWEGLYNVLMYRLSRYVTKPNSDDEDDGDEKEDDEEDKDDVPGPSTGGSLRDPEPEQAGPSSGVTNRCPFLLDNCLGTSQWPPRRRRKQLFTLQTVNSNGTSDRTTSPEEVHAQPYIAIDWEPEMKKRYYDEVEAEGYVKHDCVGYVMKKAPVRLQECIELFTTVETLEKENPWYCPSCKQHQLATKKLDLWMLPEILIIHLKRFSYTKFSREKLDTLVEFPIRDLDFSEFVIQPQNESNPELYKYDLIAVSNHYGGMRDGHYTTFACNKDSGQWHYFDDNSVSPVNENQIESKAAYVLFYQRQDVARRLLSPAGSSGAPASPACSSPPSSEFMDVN
How it was run: as §1

[5] = biological target: T1, UniProt Q5T2D3
T1 sequence (whole entry): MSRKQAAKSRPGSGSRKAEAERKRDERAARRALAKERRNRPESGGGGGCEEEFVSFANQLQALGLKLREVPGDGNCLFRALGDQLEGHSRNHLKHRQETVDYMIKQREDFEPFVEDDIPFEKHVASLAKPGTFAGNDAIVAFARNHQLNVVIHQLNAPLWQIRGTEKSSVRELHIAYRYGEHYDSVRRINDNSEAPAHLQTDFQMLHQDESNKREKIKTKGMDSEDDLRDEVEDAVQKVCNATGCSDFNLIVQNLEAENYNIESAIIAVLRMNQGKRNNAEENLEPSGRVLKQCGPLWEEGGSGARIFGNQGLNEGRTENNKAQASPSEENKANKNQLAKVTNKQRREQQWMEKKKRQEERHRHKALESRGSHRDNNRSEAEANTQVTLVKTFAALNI
How it was run: as §1

[6] = biological target: T2, UniProt Q8TE49
T2 sequence (whole entry): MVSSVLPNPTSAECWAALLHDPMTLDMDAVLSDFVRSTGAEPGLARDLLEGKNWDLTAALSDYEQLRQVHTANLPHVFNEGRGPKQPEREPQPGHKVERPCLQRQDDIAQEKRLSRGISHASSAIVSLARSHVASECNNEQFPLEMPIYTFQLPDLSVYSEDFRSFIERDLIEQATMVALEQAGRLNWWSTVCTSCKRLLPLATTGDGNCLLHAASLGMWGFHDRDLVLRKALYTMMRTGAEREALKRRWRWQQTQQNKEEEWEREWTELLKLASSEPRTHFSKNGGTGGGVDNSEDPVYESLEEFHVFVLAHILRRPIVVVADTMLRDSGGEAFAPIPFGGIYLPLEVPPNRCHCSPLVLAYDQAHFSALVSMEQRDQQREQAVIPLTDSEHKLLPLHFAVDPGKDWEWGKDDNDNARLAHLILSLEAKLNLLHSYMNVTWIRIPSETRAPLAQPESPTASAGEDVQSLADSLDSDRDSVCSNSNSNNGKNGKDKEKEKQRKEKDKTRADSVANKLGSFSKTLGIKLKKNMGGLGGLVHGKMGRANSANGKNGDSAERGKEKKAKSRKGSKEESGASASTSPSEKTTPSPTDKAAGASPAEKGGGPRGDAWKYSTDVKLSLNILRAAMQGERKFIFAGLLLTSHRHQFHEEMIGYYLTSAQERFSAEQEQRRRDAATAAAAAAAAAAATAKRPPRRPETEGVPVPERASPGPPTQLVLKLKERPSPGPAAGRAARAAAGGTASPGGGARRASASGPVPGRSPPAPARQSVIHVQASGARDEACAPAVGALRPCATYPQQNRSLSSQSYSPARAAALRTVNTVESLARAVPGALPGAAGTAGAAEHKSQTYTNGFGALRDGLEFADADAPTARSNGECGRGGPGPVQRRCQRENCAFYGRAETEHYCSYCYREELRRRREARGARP
How it was run: as §1

[7] = biological target: T3, UniProt Q9P2H5
T3 sequence (whole entry): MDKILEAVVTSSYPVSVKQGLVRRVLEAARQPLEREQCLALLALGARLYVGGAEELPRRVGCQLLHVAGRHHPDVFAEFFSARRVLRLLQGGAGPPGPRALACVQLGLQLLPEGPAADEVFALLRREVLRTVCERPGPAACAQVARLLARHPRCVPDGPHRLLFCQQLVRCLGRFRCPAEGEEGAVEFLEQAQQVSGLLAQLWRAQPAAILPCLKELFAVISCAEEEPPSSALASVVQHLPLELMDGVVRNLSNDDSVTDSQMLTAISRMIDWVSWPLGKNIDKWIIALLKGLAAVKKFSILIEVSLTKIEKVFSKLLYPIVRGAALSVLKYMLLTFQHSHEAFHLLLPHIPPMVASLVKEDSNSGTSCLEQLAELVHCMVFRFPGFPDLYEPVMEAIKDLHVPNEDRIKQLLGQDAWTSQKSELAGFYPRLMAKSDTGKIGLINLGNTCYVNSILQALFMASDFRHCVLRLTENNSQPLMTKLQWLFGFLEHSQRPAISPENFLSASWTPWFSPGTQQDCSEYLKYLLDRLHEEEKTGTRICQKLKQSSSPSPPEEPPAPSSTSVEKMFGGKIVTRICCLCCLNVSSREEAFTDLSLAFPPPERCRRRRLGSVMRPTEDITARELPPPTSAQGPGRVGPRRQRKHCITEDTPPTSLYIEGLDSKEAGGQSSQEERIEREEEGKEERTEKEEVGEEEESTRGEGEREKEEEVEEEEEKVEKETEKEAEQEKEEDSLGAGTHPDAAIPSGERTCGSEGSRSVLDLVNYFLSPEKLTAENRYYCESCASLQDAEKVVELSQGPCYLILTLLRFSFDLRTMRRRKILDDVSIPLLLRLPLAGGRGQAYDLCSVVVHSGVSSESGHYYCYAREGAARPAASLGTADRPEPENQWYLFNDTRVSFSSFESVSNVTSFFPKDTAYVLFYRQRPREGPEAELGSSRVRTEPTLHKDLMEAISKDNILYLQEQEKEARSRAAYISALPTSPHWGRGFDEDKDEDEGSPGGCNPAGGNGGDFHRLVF
How it was run: as §1

[8] = biological target: T4, UniProt Q9UGI0
T4 sequence (whole entry): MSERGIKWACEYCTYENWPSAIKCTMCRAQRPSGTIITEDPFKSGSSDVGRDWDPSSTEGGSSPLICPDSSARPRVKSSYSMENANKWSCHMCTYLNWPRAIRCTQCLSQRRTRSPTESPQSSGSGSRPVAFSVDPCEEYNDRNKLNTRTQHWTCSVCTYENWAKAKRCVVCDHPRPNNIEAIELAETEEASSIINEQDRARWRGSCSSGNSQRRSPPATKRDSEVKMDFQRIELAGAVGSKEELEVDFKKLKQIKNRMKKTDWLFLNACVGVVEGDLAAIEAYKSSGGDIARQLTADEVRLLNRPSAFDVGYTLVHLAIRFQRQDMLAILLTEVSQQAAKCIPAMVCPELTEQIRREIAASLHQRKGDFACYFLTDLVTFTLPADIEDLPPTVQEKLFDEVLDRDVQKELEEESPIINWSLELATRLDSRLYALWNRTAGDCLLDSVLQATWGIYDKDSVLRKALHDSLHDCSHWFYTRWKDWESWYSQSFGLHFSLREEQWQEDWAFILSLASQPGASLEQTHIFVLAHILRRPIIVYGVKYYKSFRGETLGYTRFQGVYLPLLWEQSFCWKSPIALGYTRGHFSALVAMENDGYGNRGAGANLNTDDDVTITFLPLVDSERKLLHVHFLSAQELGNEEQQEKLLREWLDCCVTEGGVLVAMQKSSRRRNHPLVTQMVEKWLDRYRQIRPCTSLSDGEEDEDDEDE
How it was run: as §1

[9] = biological target: T5, YOD1 (UniProt Q5VVQ6)
T5 sequence (whole entry): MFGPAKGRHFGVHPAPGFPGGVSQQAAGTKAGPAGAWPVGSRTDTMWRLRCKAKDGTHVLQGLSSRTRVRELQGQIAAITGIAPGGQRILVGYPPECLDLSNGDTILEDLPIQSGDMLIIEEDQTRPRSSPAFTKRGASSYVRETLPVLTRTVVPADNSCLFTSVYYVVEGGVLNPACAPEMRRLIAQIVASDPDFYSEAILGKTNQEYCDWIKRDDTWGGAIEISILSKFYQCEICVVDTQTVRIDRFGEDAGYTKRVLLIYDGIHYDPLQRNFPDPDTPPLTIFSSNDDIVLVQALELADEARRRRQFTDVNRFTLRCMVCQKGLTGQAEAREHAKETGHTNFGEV
How it was run: as §1

Measured: log2 ratio of Biotin-Ahx-Ub-VS probe labelling

Cc1ccc(C(=O)NCCNC(=O)CCl)cc1
inactive: [1] -0.316 | [2] -0.0816 | [3] -0.256 | [4] 0.00304 | [5] -0.199 | [6] -0.373 | [7] -0.35 | [8] -0.456 | [9] -0.0895
